Assay outcomes as filed in PubChem BioAssay.
Sampled rows, rich in hits. Any-hit rate of the full collection: about 6.1%.
ATXN2 expr inh: Primary qHTS for Inhibitors of ATXN expression; HEK-293 ATXN2-luciferase reporter, luminescence, 24 h; AID 1745845, 2022; actives 0.72% (n = 360,000); Potency, µM (series often up to 57 µM), for inactives: at the top dose activity change, negative = inhibition, hits mostly inhibitors; further: on the % scale 0 is the no-effect control and ±100 the full control effect; nearly all actives have a fitted effect of over 55% in size
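ATXN2-luciferase reporter cells (luciferase flanked by upstream and downstream ATXN2 gene portions) were treated 24 h at 37 °C with compounds at up to 57 uM. SteadyGlo luminescence gave expression; GF-AFC fluorescence gave viability.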
VP16 counter: VP16 counterscreen qHTS for inhibitors of ROR gamma transcriptional activity. Drosophila S2 Gal4-VP16 UAS-luciferase, luminescence, 20 h. Potency, µM (titrated, usually from 53.6 µM), for inactives: top-dose activity, negative = inhibition, usual class: inhibitors. actives 3.5% (n = 310,000). AID 2546, 2010;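 further: Gal4-VP16 expression switched on by copper sulfate through the metallothionein promoter; on the % scale 0 is the no-effect control and ±100 the full control effect; nearly all actives have a fitted effect of over 50% in size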
S2 tox: Viability Counterscreen for Primary qHTS for Inhibitors of ATXN expression; S2 cells (HEK-293 line with an ATXN2-luciferase reporter) viability, CellTiter-Fluor protease fluorescence, 24 h; Potency, µM (series often up to 56.7 µM), most hits filed as cytotoxic; actives 0.49% (n = 400,000); AID 651635, 2014; further: nearly all actives have a fitted effect of over 40% in size
RORg inh: qHTS for inhibitors of ROR gamma transcriptional activity; Nuclear receptor ROR-gamma (Mus musculus), P51450; Drosophila S2 Gal4-RORgamma UAS-luciferase reporter, 20 h; Potency, µM (series often up to 53.6 µM), inactives show at the top dose activity change, negative = inhibition, actives largely listed as inhibitors; actives 5.4% (n = 310,000); further: on the % scale 0 is the no-effect control and ±100 the full control effect; nearly all actives have a fitted effect of over 60% in size
Target sequence (P51450 whole entry, looked up, the tested form may be a part): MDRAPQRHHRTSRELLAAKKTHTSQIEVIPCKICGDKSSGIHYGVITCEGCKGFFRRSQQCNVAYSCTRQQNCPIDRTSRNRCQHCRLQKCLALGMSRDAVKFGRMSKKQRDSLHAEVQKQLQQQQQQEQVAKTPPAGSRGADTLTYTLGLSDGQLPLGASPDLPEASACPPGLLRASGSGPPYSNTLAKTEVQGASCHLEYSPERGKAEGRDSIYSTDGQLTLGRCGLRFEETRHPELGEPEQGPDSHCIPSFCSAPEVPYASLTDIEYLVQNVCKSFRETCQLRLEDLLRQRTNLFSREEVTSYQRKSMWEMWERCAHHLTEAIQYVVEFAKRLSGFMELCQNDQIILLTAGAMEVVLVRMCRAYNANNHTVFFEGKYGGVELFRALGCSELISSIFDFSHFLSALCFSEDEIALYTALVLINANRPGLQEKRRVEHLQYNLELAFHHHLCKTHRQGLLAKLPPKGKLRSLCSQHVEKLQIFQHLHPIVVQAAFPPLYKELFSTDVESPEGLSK
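Drosophila S2 cells stably expressing Gal4-DBD/mouse RORγ fusion under metallothionein promoter plus UAS-luciferase; compound 1 h, then 700 uM CuSO4 induction for 20 h at ambient temperature; inhibition read as reduced luminescence.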
HepG2 tox: qHTS for Inhibitors of TGF-b: Cytotox Counterscreen; HepG2 CAGA-GFP viability, ATP luminescence, 18 h; Potency, µM (doses to about 46.1 µM), for the others: at the highest dose activity change, negative = cytotoxicity, actives largely listed as cytotoxic; actives 0.76% (n = 410,000); AID 588856, 2011
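CellTiter-Glo luminescence gave cytotoxicity after 18 hours at 37 degrees C. The cells were HepG2 CAGA-GFP in 1% FBS DMEM, stimulated with 500 pg/mL TGF-beta after compound addition. %Activity was normalised to no-cell wells (complete cell-killing) and DMSO (no toxicity), and curves were fitted and classified.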
TGFb SMAD3 inh: qHTS for Inhibitors of TGF-b. HepG2 CAGA-GFP TGF-b/SMAD3 reporter, GFP fluorescence, 18 h; TGF-beta stimulated, 500 pg/mL final. Potency, µM (titrated, usually from 46.1 µM), for inactives: top-dose activity, negative = inhibition, actives largely listed as inhibitors. actives 1.2% (n = 410,000). AID 588855, 2011; further: on the % scale 0 is the no-effect control and ±100 the full control effect; nearly all actives have a fitted effect of over 65% in size
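Read-out: total well GFP (ex488/em500-530) summed from mean per-cell fluorescence. Cells: HEPG2 CAGA-GFP, 1% FBS DMEM, 18 h at 37 degrees C with 500 pg/mL final TGF-beta. Unstimulated wells served as the full-inhibition control; stimulated DMSO wells = 0%.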
Active calls of the source: *; i = inactive; ? = inconclusive; · = no result shown; [ ] = remark or other dose. The call rests on the fitted dose curve; in most records, active means well fitted curve in the direction sought with a large enough effect; inconclusive means small, poorly fitted or top-dose-only effect, or another doubt; inactive means no such curve, though single readings can be large; an effect the other way counts as inactive or inconclusive. Potency means the concentration at half of the fitted maximal effect.

SMILES	ATXN2 expr inh	VP16 counter	S2 tox	RORg inh	HepG2 tox	TGFb SMAD3 inh
CCN(c1ccccc1)S(=O)(=O)c1ccc(C(=O)Nc2ncccc2O)cc1	-12.8%	?	i	20µM*	-25.8%	1.4%
COc1cccc(/C=C/C2=CC3(C)CC2(C)C(c2cccc(OC)c2)CC3=O)c1 (stereo not given)	·	4.5%[10 µM]	·	1.5%[10 µM]	·	·
Cc1cc(C)c(Cn2c3ccccc3c3cnn(CC(=O)NC4CCC(C)CC4)c(=O)c32)c(C)c1 (stereo not given)	9.4%	·	i	·	1.5%	0.6%
C[C@@H]1CC=C[C@H]2[C@H]1C(=O)N(Cc1ccccc1)[C@H]2c1ccc2ccccc2c1Br	?	?	28.2µM*	?	12.6µM*	?
O=C(NC(=S)NCc1ccncc1)c1ccccc1	·	-1.7%	i	1.6%	-33.6%	-5.3%
COc1cccc(C(=O)Nc2c3c(nn2-c2ccc(C)cc2C)CS(=O)(=O)C3)c1OC	-12.6%	·	i	·	3.16µM*	26.1%
S=C1NCCc2ccccc2C1c1ccccc1Cl (stereo not given)	-3.3%	3.55µM*	i	7.94µM*	-13.3%	9.3%
O=C(Cc1ccccc1)Nc1ccc(NC(=O)c2ccco2)nc1	48.0%	0.4%	i	31.5%	-14.9%	1.3%
COc1cc(=O)n2c(c1C(=O)NC(C)c1ccco1)CCN(Cc1ccnc3ccccc13)CC2 (stereo not given)	·	·	i	·	·	·
CCOc1ccc(/C=C/[N+](=O)[O-])c2ccccc12	25.1µM*	?	?	?	-91.7%	5.01µM*
CCOC(=O)C1CCN(C(=O)CSc2n[nH]c(-c3ccc(F)cc3)n2)CC1	·	·	·	·	1.6%	-17.2%
Cc1c(Cl)cccc1NC(=O)c1cc(-c2cccs2)on1	8.6%	·	i	·	-9.0%	-4.6%
CCC(=O)N/C(N)=N/c1nc(C)c2cc(C)c(C)cc2n1	-24.0%	2.8%	i	1µM*	23.7%	19.2%
C=CCOc1cccc(C(=O)/C=C2/C(=O)Nc3ccccc32)c1	?	?	?	12.6µM*	10µM*	11.2µM*
Cc1cc(C)c(Cn2c(CCNC(=O)c3ccco3)nc3ccccc32)c(C)c1	-10.5%	·	i	·	-25.4%	?
CC1=NN(C(N)=S)C(=O)C1N=Nc1ccc(Br)cc1 (stereo not given)	40.8%	1.26µM*	?	0.447µM*	-30.5%	-0.4%
COc1cc([N+](=O)[O-])cc(/C=N/NC(=O)CSc2ccccn2)c1O	-24.8%	6.31µM*	?	0.631µM*	-25.4%	?
CCc1ccccc1NC(=O)C(C)n1nc(-c2ccc(C)c(C)c2)ccc1=O (stereo not given)	-15.6%	·	?	·	-46.9%	0.0%
O=C(NCCCc1nc2ccccc2n1Cc1ccccc1Cl)c1ccco1	?	·	?	·	-30.1%	?
COc1ccc(S(=O)(=O)Nc2ccc(F)c(Cl)c2)cc1OC	-9.7%	7.08µM*	i	-15.9%	7.1%	0.2%
Cc1nnc(NC(=O)c2ccc(S(=O)(=O)N3CC(C)CC(C)C3)cc2)o1 (stereo not given)	-38.5%	1.41µM*	i	1.41µM*	-37.6%	-10.2%
C=CCn1c(=S)[nH]c2cc(-c3ccccc3)sc2c1=O	13.5%	2µM*	i	1µM*	-5.2%	1.0%
O=C(NCc1cccnc1)NC(=O)c1ccc(Cl)cc1	2.0%	3.0%	i	26.8%	-1.0%	-1.0%
CCC1CSC(Nc2ccc(C(=O)/C=C/c3ccc(Oc4ccccc4)cc3)cc2)=N1 (stereo not given)	?	?	?	15.8µM*	-64.1%	?
CN1CCN(c2ncnc3c2ncn3[C@H]2CN(Cc3ccc(-c4ccccc4)cc3)C[C@@H](CO)O2)CC1	?	·	?	·	11.2µM*	?
SMILES	ATXN2 expr inh	VP16 counter	S2 tox	RORg inh	HepG2 tox	TGFb SMAD3 inh
CCCc1ncc(C(O)(c2ccccc2)c2ccccc2)n1C	-12.3%	-1.4%	i	14.1µM*	-4.0%	10.9%
CC(OC(=O)c1ccncc1)C(=O)Nc1cccc(Cl)c1 (stereo not given)	8.3%	1.5%	i	-2.2%	7.9%	-5.9%
Cc1c(CCC(=O)N2CCC[C@H]2C(=O)O)c(=O)oc2cc3oc4c(c3cc12)CCCC4	?	?	i	1.26µM*	-5.6%	22.8%
COc1cc(OC)c(NC(=O)CSc2cc(=O)n(C)c3ccc(Cl)cc23)cc1Cl	-3.3%	·	i	·	-18.7%	0.0%
Nc1nc2ccccc2n1/N=C/c1ccc(-c2ccccc2)o1	44.6%	?	i	7.94µM*	-62.7%	?
O=C(c1cccc(F)c1)N(Cc1nc2ccccc2c(=O)[nH]1)C1CCCC1	·	?	i	6.31µM*	-36.5%	?
COc1ccc2nc(N3CCCC(C(=O)NCCc4ccc(OC)c(OC)c4)C3)sc2c1 (stereo not given)	38.8%	-7.1%	?	?	-3.2%	-4.4%
O=C(/C=C/c1ccc(Cl)cc1)NC(=S)Nc1ccc(CN2CCOCC2)cc1	-22.9%[11.3 µM]	6.31µM*	i	3.98µM*	3.3%	0.0%
COc1ccccc1-c1cnn2c(NC3CCCC3)cc(C)nc12	71.8%	?	i	10µM*	2.4%	-9.8%
COc1cccc(N2CCN(C(=O)CCCCCn3c(=S)[nH]c4cc5c(cc4c3=O)OCO5)CC2)c1	-31.4%	-25.8%	?	2.24µM*	-17.6%	3.4%
CCCOc1cccc(-c2cc(C(=O)NNC(=S)NCC)c3ccccc3n2)c1	31.1%	?	?	?	-16.3%	-25.7%
COc1ccc(/C=N/Nc2nnc(C)n2N)cc1OC	-8.0%	?	i	11.2µM*	-114.3%	-50.1%
O=C(Nc1ccc2c(c1)nc1n2CCSC1)c1ccco1	?	3.16µM*	?	2.24µM*	-54.7%	0.0%
O=C(COC(=O)c1ccccc1C(=O)c1ccc(Cl)c([N+](=O)[O-])c1)NC1CCCCCC1	?	?	·	4.47µM*	-78.1%	?
CC(=O)N1c2ccc(S(=O)(=O)NCCC(=O)Nc3ccc(Br)c(C)c3)cc2CC1C (stereo not given)	-34.7%	·	?	·	-30.3%	11.2µM*
CCCCC(=O)NC(c1ccc(OC)c(OC)c1)c1c(O)ccc2ccccc12 (stereo not given)	-3.3%	0.2%	i	13.5%	-35.8%	?
Cc1c(C(=O)NCC(C)(C)N2CCOCC2)cnn1-c1ncc2c(n1)-c1ccccc1CCC2	·	·	i	·	·	·
CCOC(=O)c1c(C)oc2ncnc(N3CCN(c4cccc(Cl)c4)CC3)c12	?	·	?	·	-46.3%	11.2µM*
CCOc1ccc(S(=O)(=O)NCCC(=O)N2CCN(c3ccccc3O)CC2)cc1	-0.5%	·	i	·	-29.7%	0.0%
CC(C)C[C@H](NC(=O)c1nc[nH]c1C(=O)N1CCC(C)CC1)C(=O)OC(C)(C)C	3.3%	?	i	15.8µM*	-14.2%	-1.3%
